Source: PubChem (The Scripps Research Institute Molecular Screening Center)
This is a sample that favours compounds with a hit; in the whole collection about 2.4% have one here.
CHO-K1 Ca antag – M1 antagonist counterscreen hit in parental CHO-K1 cells. actives 0.6% (n = 360,000). inhibition, % at 3 µM. ATP-induced calcium, Fluo-8 fluorescence;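 active means inhibition above a per-plate cutoff, the plate's mean sample inhibition plus 3 SD, cut at about 24% in these data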;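 further: 0% = DMSO plus EC80 ATP and 100% = DMSO alone without ATP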
M1 PAM parental – nonselective activator or artifact in parental CHO-K1 calcium assay | actives 0.02% (n = 360,000) | activation, % at 3 µM | ATP EC20, Fluo-8 calcium fluorescence; 0% at ATP EC20, 100% at ATP max | AID 602247;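 active means activation above the run cutoff, the mean activation of all test compounds plus 3 SD, cut at about 40% in these data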;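 further: peak over basal fluorescence ratio in a 140 s read after ATP addition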
M1 antag – antagonists of human M1 muscarinic receptor; P11229; CHO-K1 hM1, Fluo-8 calcium fluorescence, ACh EC80 antagonist; inhibition, % at 3 µM; actives 1.3% (n = 360,000); AID 588852;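 active means percent inhibition above its own plate's cutoff, namely the mean of that plate's compound wells plus 3 SD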;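 further: peak over basal fluorescence ratio during 140 s after agonist addition; 0% = ACh EC80 plus DMSO and 100% = DMSO alone without agonist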
Target sequence (P11229 whole entry, looked up): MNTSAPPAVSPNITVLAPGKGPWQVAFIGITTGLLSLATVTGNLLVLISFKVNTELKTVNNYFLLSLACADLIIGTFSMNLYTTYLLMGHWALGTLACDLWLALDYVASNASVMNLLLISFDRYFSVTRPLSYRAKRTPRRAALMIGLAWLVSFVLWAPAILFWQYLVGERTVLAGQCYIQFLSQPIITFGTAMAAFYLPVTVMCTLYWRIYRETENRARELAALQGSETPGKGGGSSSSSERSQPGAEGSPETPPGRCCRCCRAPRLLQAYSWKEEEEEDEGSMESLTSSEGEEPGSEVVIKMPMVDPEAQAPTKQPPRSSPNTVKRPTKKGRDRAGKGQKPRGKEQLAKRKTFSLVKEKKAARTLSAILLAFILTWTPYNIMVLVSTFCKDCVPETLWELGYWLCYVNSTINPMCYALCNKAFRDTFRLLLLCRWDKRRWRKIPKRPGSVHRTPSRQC
M1 PAM – potentiates human M1 receptor response to acetylcholine. CHO-K1 hM1, Fluo-8 calcium fluorescence, ACh EC20; 0% = ACh EC20, 100% = maximal ACh. activation, % at 3 µM. actives 0.088% (n = 360,000). AID 588819; in the data active means activation above about 19%, passing the limit was not always enough
CHO-K1 Ca ag – counter-screen for M1 agonists: effect in parental CHO-K1 cells | Fluo-8 calcium fluorescence; scaled to maximal ATP response, vehicle zero | activation, % at 3 µM | actives 0.48% (n = 360,000) | AID 602248; in the data active means activation above about 15%;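 further: untransfected CHO-K1 host cells lacking M1 receptor as counterscreen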
CHRM1 agonist – agonists of human M1 muscarinic receptor; AID 588814; activation, % at 3 µM; P11229; CHO-K1 hM1, Fluo-8 calcium fluorescence, agonist mode; 0% DMSO, 100% acetylcholine EC100; actives 0.33% (n = 360,000);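 active means activation above the run's mean compound activation plus 3 SD, cut at about 16% in these data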;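 further: peak over basal fluorescence ratio within a 140 s kinetic read after compound addition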
An asterisk follows results filed as active.

Screening COC(=O)c1ccccc1NC(=O)NCc1ccncc1 returned CHO-K1 Ca antag 6.2, M1 PAM parental 19.9, M1 antag -3.5, M1 PAM 7.2, CHO-K1 Ca ag 16.5* and CHRM1 agonist -6.2.
Screening CSc1cccc(NS(=O)(=O)c2cc(Br)cnc2N)c1 returned CHO-K1 Ca antag -16.6, M1 PAM parental -1.2, M1 antag 62.5*, M1 PAM -24.2, CHO-K1 Ca ag 2.2 and CHRM1 agonist -5.5.
O=S(=O)(c1ccccc1F)N1CCN(c2nc(-c3cccnc3)nc3ccccc23)CC1 was read as CHO-K1 Ca antag 6.4, M1 PAM parental 7.0, M1 antag 26.9, M1 PAM -8.5, CHO-K1 Ca ag 6.4 and CHRM1 agonist -2.3.
Screening C/C(CCc1ccc2c(c1)OCO2)=N\NC(=O)c1ccccc1Br returned CHO-K1 Ca antag -5.0, M1 PAM parental 24.0, M1 antag -5.3, M1 PAM 1.5, CHO-K1 Ca ag 0.8 and CHRM1 agonist -5.4.
CC(C)c1c(C(=O)N/N=C/c2cccs2)nnn1-c1nonc1N was read as CHO-K1 Ca antag 3.0, M1 PAM parental -9.6, M1 antag 9.2, M1 PAM -5.8, CHO-K1 Ca ag 33.1* and CHRM1 agonist 33.6*.
O=C(c1cc([N+](=O)[O-])ccc1Cl)N1c2ccccc2Sc2ccccc21 was read as CHO-K1 Ca antag -15.5, M1 PAM parental 17.7, M1 antag 6.0, M1 PAM -6.2, CHO-K1 Ca ag 0.1 and CHRM1 agonist -8.3.
Cc1ccc(C(C)NC(=O)/C(C#N)=C\c2c(C)[nH]c3ccccc23)cc1 (stereo not given) was read as CHO-K1 Ca antag -10.5, M1 PAM parental 12.2, M1 antag 11.9, M1 PAM -0.2, CHO-K1 Ca ag 7.3 and CHRM1 agonist 20.7*.
O=c1c2ccccc2sc2ccc(C#CC3(O)CCCCC3)cc12 was read as CHO-K1 Ca antag -9.3, M1 PAM parental 1.8, M1 antag 4.8, M1 PAM -4.9, CHO-K1 Ca ag -0.4 and CHRM1 agonist -6.8.
Screening O=C1/C(=C/c2ccccc2)CCC1C1CCCC1 (stereo not given) returned CHO-K1 Ca antag 9.0, M1 PAM parental -8.2, M1 antag -9.0, M1 PAM 5.5, CHO-K1 Ca ag -0.1 and CHRM1 agonist -4.3.
Screening N#Cc1nc(-c2ccccc2Cl)oc1NCC1CCCO1 (stereo not given) returned CHO-K1 Ca antag 24.8*, M1 PAM parental -10.7, M1 antag -4.9, M1 PAM 15.2, CHO-K1 Ca ag -0.1 and CHRM1 agonist 2.9.
For COc1ccc(C2c3[nH]c4ccccc4c3C[C@H]3C(=O)N(c4ccccc4C(=O)N4CCC(C(=O)O)CC4)C(=O)N23)cc1 (stereo not given in full) the results were CHO-K1 Ca antag -0.5, M1 PAM parental -8.6, M1 antag -6.8, M1 PAM 1.1, CHO-K1 Ca ag 0.1 and CHRM1 agonist -2.2.
For O=C1N(Cc2cccc(Cl)c2)C[C@@H]2C[C@@H](c3ccsc3)N3CCC[C@@]123 the results were CHO-K1 Ca antag 10.8, M1 PAM parental -5.5, M1 antag 34.3*, M1 PAM -30.1, CHO-K1 Ca ag -0.6 and CHRM1 agonist -11.7.
For COc1ccc(NC(=O)c2cc(S(=O)(=O)N3CCCCC3)ccc2C)cc1S(=O)(=O)N1CCOCC1 the results were CHO-K1 Ca antag 6.6, M1 PAM parental -2.1, M1 antag 9.4, M1 PAM -4.5, CHO-K1 Ca ag -0.9 and CHRM1 agonist -5.3.
`COc1ccccc1NC(=O)C(=O)N1CCCC1` gave CHO-K1 Ca antag -4.9, M1 PAM parental 17.7, M1 antag 8.3, M1 PAM -0.5, CHO-K1 Ca ag 15.9* and CHRM1 agonist -3.8.
`CCCCOc1ccc(C(=O)NCC(=O)N2CCN(C/C=C/c3ccccc3)CC2)cc1` gave CHO-K1 Ca antag 6.1, M1 PAM parental -13.5, M1 antag 44.0*, M1 PAM -21.6, CHO-K1 Ca ag 2.9 and CHRM1 agonist 12.2.
